# Data reported in PubChem BioAssay (NCI).
# The panel holds about 83,000 compounds, 20% with a hit somewhere; the sample as a whole holds those more often.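 Step 1: grow cells in 96-well plates. Step 2: add test compound at a single concentration. Step 3: incubate 48 h. Step 4: record percent growth.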 Values without a mark were called inactive. Active and inactive are the calls of the source. Rule for the calls: active = growth percent below 10; inactive = the rest.
# Assays:
# Assay in all cases: NCI-60 one-dose screen, 48 h (100 = growth as untreated, 0 = no growth, -100 = all killed)
# Settings in all cases: 10 µM unless noted
# DU-145 prostate = tested on: DU-145 prostate
# K-562 leukemia = tested on: K-562 leukemia
# MALME-3M melanoma = tested on: MALME-3M melanoma
# MDA-MB-231 breast = tested on: MDA-MB-231 breast
# RXF 393 renal = tested on: RXF 393 renal
# SF-268 CNS = tested on: SF-268 CNS
# SF-295 CNS = tested on: SF-295 CNS
# SF-539 CNS = tested on: SF-539 CNS
# UACC-257 melanoma = tested on: UACC-257 melanoma
# M14 melanoma = tested on: M14 melanoma
SMILES,growth (DU-145 prostate),growth (K-562 leukemia),growth (MALME-3M melanoma),growth (MDA-MB-231 breast),growth (RXF 393 renal),growth (SF-268 CNS),growth (SF-295 CNS),growth (SF-539 CNS),growth (UACC-257 melanoma),growth (M14 melanoma)
CCCCCCCCCCCC1N=C(N)N=C(N)N1c1cccc(Br)c1 (stereo not given),17.7%,-20.1% (active),76%,-48.1% (active),-32.1% (active),8.27% (active),18.9%,12%,61.3%,11.4%
CN(C)CCSC1=Nc2ccc(Cl)cc2C(c2ccccc2Cl)N(C)C1 (stereo not given),94.2%,47.9%,58.8%,51.1%,104%,86.3%,59.7%,58%,72.3%,60.3%
O=C1C=CC(=O)N1C1CCCCCCCCCCC1,88.1%,-2.11% (active),72.9%,99.8%,64%,100%,90.8%,98.5%,66.6%,80.8%
CC1(O)CCCCCC1,106%,85.3%,117%,106%,108%,101%,98.7%,102%,101%,96.2%
CN(C)c1ccc(C(C#N)(c2ccccc2)c2ccc(N(C)C)cc2)cc1,60%,26.1%,69.9%,79.4%,75.3%,58.9%,77.9%,16.1%,84.7%,55.2%
